# The entries come from a sample that favours hits as a whole.
# GluA2 TARP mod: modulators of GluA2-stargazin AMPA receptor complexes, primary screen, cell-based, membrane potential dye; calls only at 30 µM; Voltage-dependent calcium channel gamma-2 subunit (Mus musculus) + Glutamate receptor 2 …; 3.5% of 40,000 active; HEK293 GluA2+stargazin, membrane potential dye (FDSS), glutamate EC50; hits were called plate by plate, in both directions;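 active = any of four per-well response measures lying three or more SD from its plate-wide compound average, in either direction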
# GIRK2 act: activators of NPY4-receptor-primed GIRK2 channels, summary, cell-based, HEK293, thallium flux. 34,000 tested, under 10 active. activation (% efficacy), % for hits at 37.5 µM. HEK293 GIRK2/NPY4 cells, thallium flux fluorescence. AID 1259324, 2017;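 active = primary screen hit, no activity in plain HEK293 cells, and in GIRK2-only cells above 5% efficacy rising with concentration; inactive = the rest, including fluorescent compounds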;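 note: efficacy is normalized control-subtracted fluorescence 15 s after thallium addition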
# Target sequence (P48051 whole entry, looked up): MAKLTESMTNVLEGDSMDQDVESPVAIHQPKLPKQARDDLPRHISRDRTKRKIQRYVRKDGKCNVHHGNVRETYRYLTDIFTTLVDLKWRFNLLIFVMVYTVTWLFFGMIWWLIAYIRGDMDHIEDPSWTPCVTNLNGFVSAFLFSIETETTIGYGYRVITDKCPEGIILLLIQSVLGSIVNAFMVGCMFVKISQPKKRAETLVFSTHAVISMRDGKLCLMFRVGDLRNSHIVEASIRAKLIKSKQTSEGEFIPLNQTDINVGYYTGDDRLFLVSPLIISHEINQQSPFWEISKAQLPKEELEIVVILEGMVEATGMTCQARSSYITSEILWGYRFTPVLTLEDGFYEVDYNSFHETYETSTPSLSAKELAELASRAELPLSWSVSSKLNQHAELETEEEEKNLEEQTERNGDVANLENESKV
# Active calls of the source: *; i = inactive; nt = no result given; + = active, no number.
SMILES,GluA2 TARP mod,GIRK2 act
COc1ccc(NC(=O)NCC(c2ccccc2Cl)N(C)C)cc1OC (centres undefined),+,i
Cc1cc(-c2nnc(NC(=O)c3ccc(S(C)(=O)=O)cc3)o2)nn1C,i,i
O=C(Nc1ccccc1NC(=O)c1ccccc1C(F)(F)F)c1ccsc1,nt,i
COCC(C)(O)CNC(=O)c1cc(OC)cc(OC)c1 (centres undefined),i,i
Cc1nc(-n2nc(-c3ccco3)cc2NC(=O)c2c(F)cccc2F)[nH]c(=O)c1C,i,i
COC(=O)c1ccccc1NC1=C/C(=N/S(=O)(=O)c2ccc(F)cc2)c2ccccc2C1=O,+,nt
NS(=O)(=O)c1ccc(CNC(=O)C2CCCN(c3ccc(-n4cccn4)nn3)C2)cc1 (centres undefined),i,i
CSCCC(C)(O)CNC(=O)c1cc2ccccc2o1 (centres undefined),+,i
CSCCn1c(=NC(=O)c2cc(C)no2)sc2ccccc21,i,i
Cn1cccc(C(=O)NCC(O)(c2ccccc2)C2CC2)c1=O (centres undefined),i,nt
Cn1cc(C(=O)N2CCOCC2)cc(NC(=O)C2CCCCC2)c1=O,i,nt
Cc1ccc(NC(=O)N2CCC3(CC2)NC(=O)N(Cc2ccc(Cl)cc2)C3=O)cc1F,+,i
O=C(CSc1nc(=O)n(CCCO)c2c1CCC2)N1CCc2ccccc21,+,i
CCSc1ccccc1C(=O)NCC1(c2ccc(OC)cc2)CCCC1,+,i
COc1ccc(Cl)cc1NC(=O)Cc1cc(-c2ccco2)on1,i,i
COc1ccc2nc(N(CCN3CCOCC3)C(=O)c3ccc(Cl)s3)sc2c1,+,nt
COc1cccc2sc(=NC(=O)c3cc(C)no3)n(C)c12,+,i
O=S(=O)(c1ccc(F)c(Cl)c1)N(Cc1ccsc1)C1CC1,nt,i
Clc1ccc(-c2nc(Nc3ccc(I)cc3)c3ccccc3n2)cc1,i,nt
Cn1c(=O)c2c(nc(N3CCOCC3)n2CCSc2nnnn2-c2ccccc2)n(C)c1=O,i,nt
Cc1ccc(OCCCC(=O)Nc2nccs2)c(C)c1,i,i
CCCCN(C)C(=O)Cn1c(C2CC(=O)N(Cc3ccc(F)cc3)C2)nc2ccccc21 (centres undefined),+,i
CS(=O)(=O)c1ccccc1C(=O)N(CCN1CCOCC1)c1nc2ccccc2s1,i,i
COc1cc([N+](=O)[O-])cc2cc(C(=O)NC(C)c3ccccc3)c(=O)oc12 (centres undefined),i,i
CCn1nnc2c(N3CCCC3)ncnc21,i,i
SMILES,GluA2 TARP mod,GIRK2 act
COc1ccc(-c2cc(C(=O)N3CCCC3)c3c(C)nn(C4CCS(=O)(=O)C4)c3n2)cc1 (centres undefined),i,i
Cc1ccc(-n2nc3c(c2-n2cccc2)CN(C(=O)c2ccc(F)c(F)c2)C3)cc1,i,i
COc1ccc(S(=O)(=O)NCCOc2ccc(-c3ccc(F)cc3)nn2)cc1F,+,i
COc1ccc(S(=O)(=O)CCCC(=O)Nc2nc(-c3cccc([N+](=O)[O-])c3)cs2)cc1,i,i
COc1ccc(S(=O)(=O)Nc2nc(CCC(=O)NC(C)C)cs2)cc1,i,i
Cc1cc(N(C)C)nc(NCCNC(=O)Nc2ccc(C)c(C)c2)n1,i,i
CN(C(=O)c1cnn2c(C(F)F)cc(-c3ccccc3)nc12)c1ccccc1,i,nt
CC(C)Oc1ccc(C(=O)NCC2CCN(C3CCCC3)CC2)cc1,nt,i
Cc1oc2cc(OCC(=O)OCc3ccccc3)ccc2c(=O)c1-c1ccccc1,+,nt
CCOc1ccccc1NC(=O)C(=O)NCC1CCN(c2ncccn2)CC1,i,i
Cc1ccc(CNC(=O)Cn2cnc(C(C)C)cc2=O)cc1,+,i
CCN(CC)S(=O)(=O)CCNC(=O)c1ccccc1,+,nt
COc1ccc(S(=O)(=O)N2CCCOC2CNC(=O)C(=O)NCCC2=CCCCC2)cc1C (centres undefined),i,nt
Cc1ccc(C)c(Cn2c(=O)c3c(nc4oc(-c5ccc(F)cc5)cn43)n(C)c2=O)c1,i,nt
CC1Cc2cc(-c3cc(CC(=O)NCc4cc(-c5cccs5)on4)no3)ccc2O1 (centres undefined),i,i
COc1ccc(Cl)cc1NC(=O)Nc1ccc2c(c1)CC(=O)N2,i,i
COc1ccc(S(=O)(=O)CCC(=O)Nc2c(C(N)=O)oc3ccccc23)cc1,i,i
O=C(Nc1ccc(F)c(F)c1)c1n[nH]c2ccccc12,+,nt
Cn1cccc1C(O)CNC(=O)C(=O)NCCc1ccccc1 (centres undefined),i,i
CSc1ccccc1C(=O)N1CCC(c2cccs2)CC1,+,i
O=C(Cc1cccc2ccccc12)NCC1CCN(C(=O)COc2ccccc2)CC1,+,i
Cc1cc2nc(N(CCN3CCOCC3)C(=O)c3ccco3)sc2cc1C,i,i
CN1CCOc2ccc(NS(=O)(=O)c3ccc4c(c3)CCCC4)cc2C1=O,i,nt
Cc1oc(-c2ccccc2)nc1COC(=O)c1nnn(-c2ccc(Cl)cc2)c1C,i,nt
Cn1nc(-c2ccc(NS(=O)(=O)c3ccc4c(c3)OCCO4)cc2)ccc1=O,i,i
SMILES,GluA2 TARP mod,GIRK2 act
O=C(N1CCC(c2nnc(-c3ccc(F)cc3)o2)CC1)C1(c2cccs2)CCCC1,+,i
O=C(Cn1c(-c2cnccn2)nc2ccccc21)Nc1nc(-c2ccco2)cs1,i,i
COc1ccc(N2CCN(C(c3cccs3)C(C)NS(=O)(=O)c3ccc(Cl)cc3)CC2)cc1 (centres undefined),+,nt
O=C(Nc1ccc(F)c(C(F)(F)F)c1)C1CCN(C(=O)NC2CC2)CC1,+,i
Cc1ccc(CNC(=O)CSc2nnc(-c3ccncc3)o2)cc1,i,i
CC(=O)Cc1nsc(NC(=O)c2oc3ccc(C)cc3c2C)n1,i,nt
CCn1ccc(C(=O)N(CCN2CCOCC2)c2nc3c(C)ccc(Cl)c3s2)n1,nt,i
O=C(CCCS(=O)(=O)c1ccccc1)Nc1nc2ccccc2s1,i,i
CCOC(=O)c1c(NC(=O)COc2ccc(Cl)cc2)sc2c1CCN(Cc1ccccc1)C2,+,nt
CN=C(NS(=O)(=O)c1ccc(F)cc1)c1ccccc1,i,nt
O=C(c1cccc(-n2cnnn2)c1)N1CCN(c2ccc(-c3ccccn3)nn2)CC1,i,i
C=CCNC(=O)C(=O)NCCC(c1ccccc1)c1ccccc1,i,nt
O=c1[nH]c2sc3c(c2c(=O)n1-c1ccccc1)CCCC3,i,i
O=C(CCC1CCCCC1)NCCCn1nc(-c2cccnc2)ccc1=O,nt,i
CCOc1cn(-c2ccc(F)cc2)nc1C(=O)NCCOC,i,i
COc1ccc(S(=O)(=O)N2CCCOC2CNC(=O)C(=O)NC2CCCCCC2)cc1C (centres undefined),i,nt
CSc1ccccc1NC(=O)Cn1c(-c2cnccn2)nc2ccccc21,+,i
COc1cc(Br)c(/C=C/c2ccc3cccc(O)c3n2)cc1OC,i,nt
COc1ccc(SCCC(=O)Nc2nc3ccc4sc(C)nc4c3s2)cc1,i,i

# Screening data from PubChem BioAssay.
